In all, about 25,000 sequences were measured (“ln(normalized median fluorescence intensity)”: median about 6.7, highest 2% from about 10 on). Many of the other results were omitted from the sample, so the highest values are more common in it than they were.

The subject of this assay is PfHDP1 homeodomain (GST-tagged). Briefly: gcPBM binding intensity (ln(normalized median fluorescence intensity)); higher = stronger DNA binding. The essentials:
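Plasmodium falciparum DNA-binding domains carrying a GST tag were expressed in E. coli and applied for 1 h, at about 25 μg on average, to an Agilent 4 × 180k array. The array held primer-extended double-stranded 36-bp intergenic genomic probes together with negative controls, and binding took place in 1× PBS with 1% milk, 0.2 mg/ml BSA, 0.5% salmon testes DNA and 0.03% Triton X-100. An Alexa488 anti-GST antibody detected bound protein, and the array was scanned at 488 nm. Binding intensity is taken as the highest Masliner-normalised natural-log median intensity across replicate spots of either probe orientation.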
As for “ATAATAAAATAAATCACACATAATATAATGTAATAT [CACACA_site6144]”, the “gcPBM binding intensity (ln)” value was found to be 6.49. As for “AAAAAAAAAAGACATGCATACGCTAATTTTTAGTTG [TGCATGCA_site300]”, the “gcPBM binding intensity (ln)” value was 5.98. For “TAATATAGAAAATGCATACACACTTTATATATATAT [CACACA_site911]” the value was 8.61; for “AAAAGAAGATAATACAGTACAGAATAATATAAAATA [XGTACX_site5962]”, 6.51; for “TATTTAAATGGATGCACACATGCATTAAATAAAATA [CACACA_site3433]”, 8.59. On to “AATAATGAAGCTTATGCACACGTTCATTATTTATAT [CACACA_site5736]”, for which the “gcPBM binding intensity (ln)” value came to 10.6. For “TTTTTATATTTTTGCACACATTCTTTACTCTTCAAA [CACACA_site2210]”, the “gcPBM binding intensity (ln)” value worked out at 10.4.

Turning to “ATTAAATGTATGACTTGTACATAAAATAAAAAAAAA [XGTACX_site6555]”, the “gcPBM binding intensity (ln)” value turned out to be 6.56. The value for “AGAAAGAAGATATATACACACAAAAAAAGATATATA [CACACA_site6779]” was 6.75; that for “GATCAAAATTATAGAAGTACTTTATATAAATAAAAT [XGTACX_site8161]” was 6.41; that for “TATTTTTTCTTTCATTGTACTTTTTTTTTGTTTTGT [XGTACX_site4081]” was 6.8.

In the case of “TTCTGTATATAGTGTGCACACAATTAAAAAAAAAAA [CACACA_site8400]”, the “gcPBM binding intensity (ln)” value was determined as 10.8. For ATATTTTATGTAAAGGTGCAAAACAACATTAAAAAA the value was 9.97; for “AGCATTTTTCATTTTGCACACATGTTTTATGTGTAT [CACACA_site3454]”, 10.5; for TGAAATTTTATTAATGTGCACATATATTTATTGTTC, 10.8. The value for “GATCCTGGTTCTTGTGGTACTTGTTCATTTGTTATA [XGTACX_site7164]” was 6.69. The value for “TAATATTATTATTTTACACACTTTTTTCCTTTTATC [CACACA_site2457]” was 6.61; that for “AATATAATAATATTTTGTACATATCCTATGTATGAG [XGTACX_site8601]” was 6.5.

“TATATCCACATTTTTAGTACTTAAAAATAAATAAAC [XGTACX_site3826]”: the “gcPBM binding intensity (ln)” value was 6.62. The value for TATTACACATATTATGTGCACATATATAATCAATAT was 10.9; that for TACCAATGCATAACGGTGCAAAAAAATAAGGAATAA was 10.3; that for “AAAATATTTATATTTACACACACATAATACATATAT [CACACA_site32]” was 6.84. In the case of “CATATACAGAAACACACACACACATAAATAAATATA [CACACA_site1343]”, the “gcPBM binding intensity (ln)” value was 6.84. The value for “TTTTATTTTTAAAATTGTACATTATTATTGTTATTT [XGTACX_site1439]” was 6.3; that for TTACAATAAATTATAGTGCAATATTTTATTTAATAT was 10.6. For the sequence “AATATACGAAATTGTGCACACATATATTTATGTATG [CACACA_site1510]”, the “gcPBM binding intensity (ln)” value was determined as 10.8.

As for “ATAATAATATTATTTTGTACATATGTGCTTATTTAT [XGTACX_site5540]”, the “gcPBM binding intensity (ln)” value was 7.11.

CAGTTGTTAATTTGTGTGCACCAAATATTATACATA: the “gcPBM binding intensity (ln)” value came to 10.5. The value for “ATGTATGTTTGTTATGCACACAAATGCATCTTATTT [CACACA_site8861]” was 10.3; that for “AATGTATTAAAATTACGTACATATGCACATTTTATA [XGTACX_site5046]” was 8.53. With “AACACATACATATATGCACACATTTTATTCCATTAT [CACACA_site2834]”, the “gcPBM binding intensity (ln)” value is 10.1. The value for “TTCAAAACTTAAAATCGTACAAGACAATTATTATAT [XGTACX_site6626]” was 6.32; that for “AGCACGCACAGACACACACACATATTTATATTTATA [CACACA_site6291]” was 7.62.

Consider “TTTTGGCTGATCAGATTTAACAAAAAAAAAAAAAAA [CACACA_negctrl_site671]”, for which the “gcPBM binding intensity (ln)” value worked out at 6.06.

For “AATCAAAGTAATTTAACACACAATTTTAATACTGTT [CACACA_site7169]”, the “gcPBM binding intensity (ln)” value came to 6.23. The value for “GATTTATACAAATATGTACACACTAATTATATATTA [CACACA_site8045]” was 6.9; that for “AAGAAAAACAATGAGATAAAGAAGAGAAAATATGTC [TGCATGCA_negctrl_site415]” was 6.88. The value for “TTTAATTTTCGGTGTGCACACAACTATGAGTTTTTA [CACACA_site3034]” was 11.2.

On to “TTATATGCATAAAAAGGTACACATATATAAATAAAT [XGTACX_site6894]”, for which the “gcPBM binding intensity (ln)” value is 6.68.

Consider “AATTATTTACCCTATACACACAAAACAGACTAAAAA [CACACA_site6688]”, for which the “gcPBM binding intensity (ln)” value turned out to be 6.76. For “TTTTGTACATCTTTTGCACACGTAATGTTATTATAA [CACACA_site1259]” the value was 10.6; for “TTTAAAATGGGACTTTGAAAAAAAAAAAAAAAAACA [TGCATGCA_negctrl_site111]”, 6.1; for “TCATAAACATTATGCACACAAAAATAAAAAAAAATA [CACACA_site1115]”, 10.2.

On to “TGTGTATATGTGCAAAGTACAAAAAAGAAATTATTT [XGTACX_site7569]”, for which the “gcPBM binding intensity (ln)” value was 9.87.

“TGATTCACTATAGTAGTGCATATTATATATATATAT [GTGCAC_site9975]”: the “gcPBM binding intensity (ln)” value is 9.23. For “AAGGTATGATTAATCACACACATAAATATATATACA [CACACA_site2658]” the value was 6.67. The value for “TATTCAGGTCCAATGGTGCAATATATTTTTGTAATA [GTGCAC_site9607]” was 10.6; that for “TTTAATTATTAGTGTGCACACAACTATGAGTTTTTA [CACACA_site8997]” was 10.8; that for “TTATATGTATTTCTTTGTACACATTTTTATATATAT [XGTACX_site1462]” was 7.16. The value for “AAAATTAAAAATAACACACACATATTTATATTTATA [CACACA_site7329]” was 6.24.

As for AAAGGATTTATACTAGTGCAAAAATATAAAAATATA, the “gcPBM binding intensity (ln)” value stood at 9.12. For “AAAAAAAAATCAAAATGTACTTATTTTTATAATAAT [XGTACX_site4712]” the value was 6.31; for “ACAACAAAAATAAGCACACACAAATATACATACATA [CACACA_site7664]”, 6.55. As for “AATGCACAGCTCTTAGGCAAAAGTGGGTATTTACAC [GTGCAC_negctrl_site579]”, the “gcPBM binding intensity (ln)” value was found to be 8.63. The value for “TTGAACCTGATAAATACACACAATATAGATTTTTTT [CACACA_site7091]” was 6.48; that for “ACACAAAACAAAAAGGTGCTGTATAAATGGGTGTAT [GTGCAC_site9905]” was 7; that for “AATGAATCCTTATATACACACATTATTATATTATAT [CACACA_site3108]” was 7.23. “ATATTTTACAAATGCACACATAATTTTTTTTTTTTT [CACACA_site2763]”: the “gcPBM binding intensity (ln)” value amounted to 10.5.

“GTGCAAAATATTTTTACACACAAATTCTTACAACAG [CACACA_site7556]”: the “gcPBM binding intensity (ln)” value is 7.77.

Turning to “ATTATGCACGGACACACACACACACCCCTAAAAAAT [CACACA_site5426]”, the “gcPBM binding intensity (ln)” value was 10.5. On to “TATTGTCTTGTATATGCATGTAGACCAAATATGTAA [TGCATGCA_site9]”, for which the “gcPBM binding intensity (ln)” value is 6.42. For “CTTTTTTTAATATGCACACATATATTTTATATATTA [CACACA_site2077]” the value was 10.3.

Regarding “TATATATTAAACTTTGCACACATAATTTAACTACAA [CACACA_site3440]”, the “gcPBM binding intensity (ln)” value was 10.7. The value for “TGTAATAATTATTGCACGCACACAAAAACCTATAGA [CACACA_site2932]” was 10.2. Consider “AATAAATAAAAAATTACACACATATTTATAAATATA [CACACA_site7584]”, for which the “gcPBM binding intensity (ln)” value came to 6.4. For “TTTAAATTTTAATATGCACACAAAATGTTATATTAA [CACACA_site8015]” the value was 9.9. The value for “TATTCGAACAAAAATACATGCACATATGCATAATAA [TGCATGCA_site171]” was 10; that for “ATTAAAAAAATATAAACACACAAAAAAAAAATATAC [CACACA_site1100]” was 7.06; that for “AATATATCTTATTTAACACACACAAAGAAAATAGAA [CACACA_site9242]” was 7.34. For “AAATTTATATATAGTTGTACAAAAATATGTTTCGTA [XGTACX_site4801]” the value was 6.62; for “TCACTTTTTATTAAATGTACATGCTTTCATTTTCAT [XGTACX_site8139]”, 6.78. Take “TATATATCAATATGCACACACAAGAAGTAATTATAA [CACACA_site7487]”: the “gcPBM binding intensity (ln)” value came out at 9.74. For “TTTTAAATATGCCATACACACTACTCTATAATAAAT [CACACA_site6987]” the value was 6.56. Consider “TCTTTTAACACATGTGATATTATTTAATAACAATAA [CACACA_negctrl_site339]”, for which the “gcPBM binding intensity (ln)” value is 6.51. With “CACTTCATAAAAATTGCACACATATAATAATGTACA [CACACA_site8692]”, the “gcPBM binding intensity (ln)” value was determined as 10.1. For the sequence “AACAATTAGAACTTTGCACACTTCTATATATTTTGT [CACACA_site674]”, the “gcPBM binding intensity (ln)” value is 10.2.

As to “ACACATACACATTAGGTGCACATAATTCAATATTAC [GTGCAC_site9862]”, the “gcPBM binding intensity (ln)” value came to 10.6. The value for “AGAGGTAGAGAGAAAACATGCATAATGATTTTCATA [TGCATGCA_site958]” was 6.1; that for “TCGTAGTTACTATGGCAAGAAAATAAACGGTCTTGT [GTGCAC_negctrl_site684]” was 6.6. The value for “CTTTTAAATTATTTTTGTACATAATTATATATATAT [XGTACX_site4128]” was 8.27; that for “TTATAATTTAATAAATGTACATAAATAATATACATA [XGTACX_site7271]” was 6.14. For the sequence “CTCTTGTCATTTTGCACACACACATGTATAGGTTAT [CACACA_site3057]”, the “gcPBM binding intensity (ln)” value was 11.1. The value for “TTCCCAACATGATATTGTACATTTAATTATAATTAA [XGTACX_site7029]” was 7.08; that for TTATATAATTTAATAGTGCAATTATATTAATTTTTC was 8.66; that for “AAATAAAATTATAATACATGCATACATACATATATA [TGCATGCA_site69]” was 6.3. The value for “TAAATTTTAATAAATACACACAAATTTTAATTCTAT [CACACA_site6039]” was 6.27; that for “GCACTAAAAAAATAAACACACAGATTTATATAATAT [CACACA_site1381]” was 6.5; that for “GTATTATATTTCAACTGTACGTAAAACTATTAAAAT [XGTACX_site3679]” was 6.55. For “TATATATATTTATGCACACAAAATATATTATATAAT [CACACA_site5955]” the value was 10.4; for “CATATATATATATATACACACATATATATTTTCTTT [CACACA_site1457]”, 7.04.

In the case of “GAATAAATTAAAAATGCACACTTTGATGGGTACATT [CACACA_site5220]”, the “gcPBM binding intensity (ln)” value was determined as 8.68.

These data come from the supplement of paper PMC11417369.
